A number with no mark means an inactive call. Results filed as inconclusive are left out. Entries that show only a call come without a potency. Active and inactive are the calls of the source. The call rests on the fitted dose curve; in most records, active means well fitted curve in the direction sought with a large enough effect; inconclusive means small, poorly fitted or top-dose-only effect, or another doubt; inactive means no such curve, though single readings can be large; an effect the other way counts as inactive or inconclusive. Where a SMILES comes first, the peptide text is derived from it.
Experiments:
[1] = target: Glutathione peroxidase 1 (Homo sapiens) (UniProt P07203); assay: Primary qHTS Assay for Inhibitors of Recombinant Selenoprotein Glutathione Peroxidase 1 (GPX1) (AID 1845191); further: nearly all actives have a fitted effect of over 65% in size
Sequence of Glutathione peroxidase 1 (Homo sapiens) (P07203 whole entry, looked up): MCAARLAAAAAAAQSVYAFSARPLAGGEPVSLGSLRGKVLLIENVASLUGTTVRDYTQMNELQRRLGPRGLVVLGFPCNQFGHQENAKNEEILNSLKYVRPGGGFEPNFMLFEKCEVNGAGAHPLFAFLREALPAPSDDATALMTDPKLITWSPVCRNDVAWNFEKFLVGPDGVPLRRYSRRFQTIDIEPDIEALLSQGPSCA
Procedure, shortened: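 GR-coupled readout: NADPH consumption tracked by fluorescence, ex 340/em 450 nm, at t=0 and after 15 min at RT. Final mix 10 nM GPX1, 1 mM GSH, 0.5 mM CHP, 0.5 mM NADPH, 100 nM GR, 0.01% BSA, following 30 min enzyme–compound preincubation.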

[2] = target: Phospholipid hydroperoxide glutathione peroxidase GPX4 (Homo sapiens) (UniProt P36969); assay: Primary qHTS Assay for Inhibitors of Recombinant Selenoprotein Glutathione Peroxidase 4 (GPX4) (AID 1845192); further: nearly all actives have a fitted effect of over 65% in size; on activity change, negative = inhibition: series mostly up to about 50 µM
Sequence of Phospholipid hydroperoxide glutathione peroxidase GPX4 (Homo sapiens) (P36969 whole entry, looked up): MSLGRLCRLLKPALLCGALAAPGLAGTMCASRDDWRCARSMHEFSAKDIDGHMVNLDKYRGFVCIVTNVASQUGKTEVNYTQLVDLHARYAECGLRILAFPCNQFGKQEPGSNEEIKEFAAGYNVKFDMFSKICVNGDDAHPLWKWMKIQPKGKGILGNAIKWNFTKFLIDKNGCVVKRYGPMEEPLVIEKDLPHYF
Procedure, shortened: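 Steps: GPX4 plus compound, 30 min RT; add GR/GSH/NADPH master mix; start with cumene hydroperoxide; read 340/450 nm fluorescence at 0 and 15 min. Finals were 200 nM GPX4, 1 mM GSH, 0.5 mM CHP, 0.5 mM NADPH, 100 nM GR.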

[3] = target: Luciferin 4-monooxygenase (Photinus pyralis) (UniProt P08659); assay: Primary firefly luciferase (FLuc) qHTS assay for identification of artifact compounds. (AID 1845220); further: nearly all actives have a fitted effect of over 60% in size; on activity change, negative = inhibition: series mostly up to about 54 µM
Procedure, shortened: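 Titrated compounds were incubated 15 min at RT, protected from light, with luciferin and ATP at 10 uM; reaction started with 10 nM FLuc, luminescence imaged at 5 min, and concentration-response fitted by Hill equation.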

[4] = Primary fluorescence-based thiol-reactive (MSTI) qHTS assay for identification of artifact compounds. (AID 1845221); further: nearly all actives have a fitted effect of over 65% in size; further: potency means the concentration at half of the fitted maximal effect;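 on activity change, negative = thiol reactive: series mostly up to about 54 µM; thiol-reactive compounds lower the probe fluorescence signal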
Procedure, shortened: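 In PBS pH 7.4 with 2% DMSO, each compound met 4 uM MSTI for one hour at ambient temperature, shielded from light, before fluorescence detection.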

[5] = tested on: Nanoluciferase (engineered Oplophorus gracilirostris luciferase); assay: Primary Nanoluciferase (NLuc) qHTS assay for identification of artifact compounds. (AID 1845222);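 further: NLuc secreted into diluted conditioned medium of S16 cells; series mostly up to about 54 µM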
Procedure, shortened: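 qHTS format, against NLuc in S16 cell-conditioned medium. Nano-Glo substrate 1:100 was added after 15 min at room temperature. Luminescence was taken after a further 5 min.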

[6] = Primary redox qHTS assay for identification of artifact compounds. (AID 1845223)
Procedure, shortened: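 Redox-cycling detection via DTT (250 uM final) oxidation coupled to Amplex Red (25 uM)/HRP (250 mU/mL) in HBSS. 15 min preincubation plus 30 min after DTT, room temperature. Ex/Em 525/598 nm; 4-parameter Hill fit against DMSO and 10 uM DA3003.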

SMILES: C=C1C[C@]23C[C@@]1(O)CC[C@H]2[C@@]12C=C[C@H](O)[C@@](C)(C(=O)O1)[C@H]2[C@@H]3C(=O)O
- Potency [1]: inactive
- Potency [2]: inactive
- Potency [3]: inactive
- Potency [4]: inactive
- Potency [5]: inactive
- Potency [6]: inactive

SMILES: C/C=C(\C)C(=O)OC[C@H]1O[C@@H](O[C@H]2[C@@H](O[C@H]3O[C@H](CO)[C@@H](O)[C@H](O)[C@H]3O[C@@H]3O[C@H](CO)[C@@H](O)[C@H](O)[C@H]3O)O[C@H](COC(=O)/C(C)=C/C)[C@@H](O)[C@@H]2O)[C@H](O)[C@@H](O)[C@@H]1O
- Potency [1]: inactive
- Potency [2]: inactive
- activity change, negative = inhibition [3]: 3.78% [at 11.6 µM]
- activity change, negative = thiol reactive [4]: -18.3% [at 11.5 µM]
- activity, negative = inhibition [5]: -0.032% [at 11.6 µM]
- redox activity (% of DA3003) [6]: -4.48% [at 11.5 µM]

SMILES: CC(C)C1NC(=O)CNC(=O)C2CCCN2C(=O)C(Cc2c[nH]c3ccccc23)NC(=O)CNC(=O)C(Cc2ccc(O)cc2)NC(=O)CNC1=O (stereo not drawn) (cyclo(GVGYGWP); configuration not given here)
- Potency [1]: inactive
- Potency [2]: inactive
- Potency [3]: inactive
- Potency [4]: inactive
- Potency [5]: inactive
- Potency [6]: inactive

SMILES: Cc1ccc(-c2c(-c3nn(C)c4ncnc(N5CCC(N6CCCCC6)C5)c34)cnn2C)cc1 (stereo not drawn)
- Potency [1]: inactive
- Potency [2]: inactive
- Potency [3]: inactive
- Potency [4]: inactive
- Potency [5]: inactive
- Potency [6]: inactive

SMILES: C=C1CC[C@@H]2[C@](C)(CO)[C@H](O[C@@H]3O[C@H](CO)[C@@H](O)[C@H](O)[C@H]3O)CC[C@@]2(C)[C@@H]1C/C=C1/C(=O)OC[C@H]1O
- Potency [1]: inactive
- Potency [2]: inactive
- Potency [3]: inactive
- Potency [4]: 6.53 µM (active)
- Potency [5]: inactive
- Potency [6]: inactive

SMILES: C/C=C/C1OC2=C(C(=O)OC2(C)O)C(O)C1O (stereo not drawn)
- Potency [1]: inactive
- Potency [2]: inactive
- Potency [3]: inactive
- Potency [4]: inactive
- Potency [5]: inactive
- Potency [6]: inactive

SMILES: CSCC1OC(n2cnc3c(=O)[nH]cnc32)C(O)C1O (stereo not drawn)
- Potency [1]: inactive
- Potency [2]: inactive
- Potency [3]: inactive
- Potency [4]: inactive
- Potency [5]: inactive
- Potency [6]: inactive

SMILES: CC(C)=CC1C[C@](C)(O)[C@@H]2[C@H]3CCC4[C@@]5(C)CC[C@H](O[C@@H]6OC[C@H](O)[C@H](O[C@@H]7O[C@H](CO[C@@H]8O[C@H](CO)[C@@H](O)[C@H](O)[C@H]8O)[C@@H](O)[C@H](O)[C@H]7O)[C@H]6O[C@@H]6O[C@@H](C)[C@H](O)[C@@H](O)[C@H]6O)C(C)(C)[C@@H]5CC[C@@]4(C)[C@@]34CO[C@@]2(C4)O1 (stereo partly drawn)
- Potency [1]: inactive
- Potency [2]: inactive
- outcome [3]: inactive [at 11.6 µM]
- activity change, negative = thiol reactive [4]: 458% [at 11.5 µM]
- activity, negative = inhibition [5]: 4.79% [at 11.6 µM]
- redox activity (% of DA3003) [6]: 14.6% [at 11.5 µM]

SMILES: C[C@]12CC/C(=N\OCC(=O)O)C=C1CC[C@@H]1[C@@H]2[C@@H](O)C[C@@]2(C)[C@H]1CC[C@]2(O)C(=O)CO
- Potency [1]: inactive
- Potency [2]: inactive
- Potency [3]: inactive
- Potency [4]: inactive
- Potency [5]: inactive
- Potency [6]: inactive

SMILES: NC[C@@H]1O[C@@H](O[C@@H]2[C@@H](O[C@@H]3O[C@H](CO)[C@@H](O)[C@H]3O)[C@H](O)[C@@H](N)C[C@H]2N)[C@@H](N)[C@H](O)[C@H]1O
- Potency [1]: inactive
- Potency [2]: inactive
- outcome [3]: inactive [at 11.6 µM]
- activity change, negative = thiol reactive [4]: -13.5% [at 11.5 µM]
- activity, negative = inhibition [5]: 0% [at 11.6 µM]
- redox activity (% of DA3003) [6]: -8.2% [at 11.5 µM]

SMILES: C/C=C(/C)C(=O)OC1C2OC2C2(CO2)C2C3OC(=O)C(C)C3CCC12C (stereo not drawn)
- Potency [1]: inactive
- Potency [2]: inactive
- Potency [3]: inactive
- Potency [4]: inactive
- Potency [5]: inactive
- Potency [6]: inactive

SMILES: COc1cccc(C)c1C(=O)O[C@@H]1C[C@H](O[C@H]2[C@H](O)C[C@H](O[C@@H]3CCC[C@H]4[C@H]3C=C[C@@H]3CCCC/C=C/[C@H]5C=C(C(=O)O)[C@@H](C)C[C@@]56OC(=O)C(=C6O)OC(=O)[C@@]34C)O[C@@H]2C)O[C@H](C)[C@H]1O
- Potency [1]: inactive
- Potency [2]: inactive
- activity change, negative = inhibition [3]: 4.15% [at 11.6 µM]
- activity change, negative = thiol reactive [4]: 170% [at 11.5 µM]
- activity, negative = inhibition [5]: 4.95% [at 11.6 µM]
- redox activity (% of DA3003) [6]: -8.49% [at 11.5 µM]

SMILES: CC[C@H]1OC(=O)[C@H](C)C(=O)[C@H](C)[C@@H](OC2O[C@H](C)C[C@H](N(C)C)[C@H]2O)[C@@H](C)C[C@@H](C)C(=O)/C=C/[C@]1(C)O (stereo partly drawn)
- Potency [1]: inactive
- Potency [2]: inactive
- Potency [3]: inactive
- Potency [4]: inactive
- Potency [5]: inactive
- Potency [6]: inactive

SMILES: O=C(O)CCc1c(C(=O)O)[nH]c2cc(Cl)cc(Cl)c12
- Potency [1]: inactive
- Potency [2]: inactive
- Potency [3]: inactive
- Potency [4]: inactive
- Potency [5]: inactive
- Potency [6]: inactive

SMILES: CC(=O)O[C@@H]1C(=O)C(C)=C(CCC(C)CC(=O)O)[C@@]2(C)CCCC(C)(C)C12 (stereo partly drawn)
- Potency [1]: inactive
- Potency [2]: inactive
- Potency [3]: inactive
- Potency [4]: inactive
- Potency [5]: inactive
- Potency [6]: inactive

SMILES: C/C(=C\CCC1(C)C2CC3C(C2)C31C)C(=O)O (stereo not drawn)
- Potency [1]: inactive
- Potency [2]: inactive
- Potency [3]: inactive
- Potency [4]: inactive
- Potency [5]: inactive
- Potency [6]: inactive

SMILES: CC(=O)C1CCC(=O)N1Cc1ccccc1 (stereo not drawn)
- Potency [1]: inactive
- Potency [2]: inactive
- Potency [3]: inactive
- Potency [4]: inactive
- Potency [5]: inactive
- Potency [6]: inactive

SMILES: Cc1oc2nc3c(c(NC(=O)CN4CCCC4=O)c2c1C)CCCC3
- Potency [1]: inactive
- Potency [2]: inactive
- Potency [3]: inactive
- Potency [4]: inactive
- Potency [5]: inactive
- Potency [6]: inactive

Source: PubChem BioAssay (NCATS)
